Compound activity deposited in PubChem BioAssay by several laboratories.
Sampled rows, rich in hits. Any-hit rate of the full collection: about 3.6%.
Mdm2-MdmX inh: inhibitors of human Mdm2/MdmX interaction. inhibition, % at 8 µM. 3% of 330,000 active. AID 485346. O15151+Q00987. SaOS-2 split-luciferase Mdm2/MdmX complementation, luminescence;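 active = inhibition of at least 50% at 8 µM in the primary screen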
Target sequence (O15151 whole entry, looked up): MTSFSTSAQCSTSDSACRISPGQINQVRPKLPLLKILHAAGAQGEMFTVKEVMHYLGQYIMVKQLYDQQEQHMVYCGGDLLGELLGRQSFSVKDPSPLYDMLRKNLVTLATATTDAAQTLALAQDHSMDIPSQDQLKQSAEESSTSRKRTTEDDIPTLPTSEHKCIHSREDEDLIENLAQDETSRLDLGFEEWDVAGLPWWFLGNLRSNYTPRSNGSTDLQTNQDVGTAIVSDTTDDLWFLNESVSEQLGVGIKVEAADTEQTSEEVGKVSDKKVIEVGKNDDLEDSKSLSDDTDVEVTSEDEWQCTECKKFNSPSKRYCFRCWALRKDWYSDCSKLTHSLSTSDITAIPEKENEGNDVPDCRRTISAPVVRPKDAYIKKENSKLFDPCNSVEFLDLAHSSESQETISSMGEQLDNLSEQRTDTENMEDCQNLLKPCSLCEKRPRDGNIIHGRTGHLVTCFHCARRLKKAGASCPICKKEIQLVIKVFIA
Target sequence (Q00987 whole entry, looked up): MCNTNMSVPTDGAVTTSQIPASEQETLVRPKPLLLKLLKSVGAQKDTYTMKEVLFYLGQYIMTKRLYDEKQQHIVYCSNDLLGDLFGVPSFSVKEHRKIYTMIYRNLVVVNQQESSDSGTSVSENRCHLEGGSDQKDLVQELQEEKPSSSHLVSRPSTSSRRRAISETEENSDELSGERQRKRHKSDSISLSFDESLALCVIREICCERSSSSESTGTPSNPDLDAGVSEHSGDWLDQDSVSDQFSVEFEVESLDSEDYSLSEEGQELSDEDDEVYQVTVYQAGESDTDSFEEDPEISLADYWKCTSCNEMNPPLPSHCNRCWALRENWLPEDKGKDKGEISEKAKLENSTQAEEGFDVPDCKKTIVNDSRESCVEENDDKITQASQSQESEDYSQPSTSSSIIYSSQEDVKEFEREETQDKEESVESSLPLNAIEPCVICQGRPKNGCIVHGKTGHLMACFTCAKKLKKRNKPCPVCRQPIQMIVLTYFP
Peg3 promoter: inhibitors of Peg3 promoter. HeLa PEG-Prom luciferase reporter, luminescence, overnight. AID 588405. inhibition, % at 20 µM. 1.7% of 360,000 active;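 active = inhibition of at least 50% at 20 µM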
LGR2 inh: inhibitors of bursicon-induced Drosophila LGR2 receptor cAMP signaling; HEK293 LGR2, CRE-luciferase, bursicon-stimulated, 4 h; inhibition, % at 9.99 µM; 0.35% of 380,000 active; AID 720647;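 active = drop in luminescence signal, shown as inhibition above about 50% in the replicate tests, limit read from the data, passing the limit was not always enough; inconclusive = probably only some replicates passing the limit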;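 note: agonist challenge used bursicon conditioned medium at about half maximal strength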
HSP90 refold inh: inhibitors of HSP90 luciferase refolding in rabbit reticulocyte lysate; luciferase refolding luminescence, 3 h; inhibition, % at 5.6 µM; 0.91% of 290,000 active;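 active = inhibition above the screen-wide mean plus 3 SD, computed separately per campaign, cut at about 16% in these data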;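 note: inhibitors lower the luminescence because luciferase stays unfolded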
CF NFkB block: inhibitors of cystic fibrosis induced NF-kB. KKLEB NF-kB-GFP reporter, PAF-induced, GFP fluorescence overnight. inhibition, % at 5 µM. 0.86% of 360,000 active. AID 588850;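 active = at least 50% inhibition at 5 µM, scaled per plate between neutral and stimulator controls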;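 note: PAF is a Pseudomonas aeruginosa culture filtrate used as stimulus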
KKLEB tox: reduces viability of KKLEB cystic fibrosis airway cells. KKLEB CF airway cells viability, ATPlite luminescence, overnight; stronger effect = lower value; cells stimulated with P. aeruginosa culture filtrate. activity change (cytotoxicity), % at 5 µM. 0.36% of 360,000 active. AID 602141;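 active = corrected activity change at or below -50% at 5 µM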
Mdm2-MdmX conf: confirmation of human Mdm2/MdmX interaction inhibitors; shares compounds with Mdm2-MdmX inh; inhibition, % at 8 µM; Mdm2-MdmX binding, luminescent assay; 55% of 10,000 active; in the data active = inhibition above about 40%
Full FLuc ctr: counter-screen for Mdm2/MdmX inhibitors: full-length luciferase | 77% of 6,200 active | AID 504607 | shares compounds with Mdm2-MdmX inh | inhibition, % at 8 µM | SaOS-2 full-length luciferase counterscreen, luminescence;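 active = mean inhibition at 8 µM reaching about 37%, which flags the compound as non-specific, limit read from the data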;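 note: p53-null SaOS-2 cells with luciferase driven by a doxycycline-inducible promoter; compound on cells about two nights before reading with doxycycline added after day one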
Numbers stand for hits; - = inactive; ? = inconclusive; . = no result given.

SMILES | Mdm2-MdmX inh | Peg3 promoter | LGR2 inh | HSP90 refold inh | CF NFkB block | KKLEB tox | Mdm2-MdmX conf | others
O=c1c2ccccc2nc(COc2ccccc2)n1/N=C/c1ccc(O)cc1O | 66.5 | - | - | - | - | - | 57.6 | Full FLuc ctr=-
CN(C(=O)c1ccc2c(Cl)c3c(nc2c1)CCC3)c1ccccc1 | - | - | - | - | - | - | .
O=C(NCCCO)/C(=C/c1ccc(-c2cccc([N+](=O)[O-])c2)o1)NC(=O)c1ccccc1 | - | - | - | - | - | - | .
CCOC(=O)CC(=O)CSc1nc(C)cc(C)c1C#N | - | - | . | - | - | - | .
COCCNC(=O)C[C@H]1C[C@@H]2c3cc(NC(=O)NC4CCCC4)ccc3O[C@@H]2[C@@H](CO)O1 | . | . | - | . | . | . | .
CN(Cc1cnn(-c2ccccc2)c1)C(=O)c1cccc(S(=O)(=O)N(C)c2ccccc2)c1 | . | - | - | . | - | - | .
COc1ccc2c3c([nH]c2c1)[C@@H](CO)N(Cc1cccc(Cl)c1)CC31CN(C(C)=O)C1 | . | . | - | . | . | . | .
O=C(CCl)N(Cc1ccccc1)c1ccccc1 | 96.3 | - | - | - | 70.1 | - | 96.3 | Full FLuc ctr=55.4
O=C(c1ccccc1F)N1CC(=O)N2[C@H](C1)[C@@H](c1ccc(-c3ccccc3)cc1)[C@@H]2CO | . | . | - | . | . | . | .
Cc1nc(S(=O)(=O)N(C)c2ccccc2)c(C#N)c(C)c1Cl | 96.2 | 53.9 | . | - | - | - | 93.4 | Full FLuc ctr=57.4
C[C@H](CO)N1C[C@H](C)[C@H](CN(C)CC2CC2)Oc2ccc(NS(=O)(=O)c3cn(C)cn3)cc2CC1=O | . | . | - | . | . | . | .
CCCCNC(=O)C(c1ccc(OCC(=O)OC)c(C(=O)OC)c1)N(CCOC)C(=O)CCCCCN1C(=O)NC(c2ccc(-c3ccccc3)cc2)C(C(=O)OCc2ccccc2)=C1C (stereo unspecified) | 100 | . | - | . | . | . | 66 | Full FLuc ctr=-
COc1cccc(C(=O)Nc2ccc3c(c2)C(=O)N(C)[C@H]2CC[C@@H](CC(=O)NCc4ccccc4F)O[C@@H]2CO3)c1 | . | . | - | . | . | . | .
CCCCN1C(=O)C(O)(CC(=O)c2ccco2)c2cc(Br)ccc21 (stereo unspecified) | 65.2 | - | . | - | - | - | 50.6 | Full FLuc ctr=74.8
CCOc1ccc(C(NC(=O)CC)c2c(O)ccc3ccccc23)cc1 (stereo unspecified) | - | - | - | - | - | - | .
O=C(C[C@@H]1C/C=C/CC[C@H](Cc2ccc(F)cc2)C(=O)OC[C@@H](Cc2ccccc2)NC1=O)N[C@H](CO)Cc1ccccc1 | 96.1 | 81.6 | - | . | 62.3 | -91.0 | 92.8 | Full FLuc ctr=-
O=C(Nc1cccnc1)c1ccc(N2CCOCC2)c([N+](=O)[O-])c1 | - | - | - | - | - | - | .
CCNC(=O)C[C@H]1CC[C@H]2[C@H](COc3ccc(NC(=O)Nc4ccc(Cl)cc4)cc3C(=O)N2C)O1 | . | . | - | . | . | . | .
O=C(C[C@H]1C[C@H]2c3cc(NS(=O)(=O)c4ccc(F)cc4)ccc3O[C@H]2[C@@H](CO)O1)NCc1ccccn1 | . | . | - | . | . | . | .
COc1ccc(-c2nnc(Sc3nc4ccccc4o3)c3ccccc23)cc1 | 66 | - | - | - | - | - | 42 | Full FLuc ctr=68
O=C1CC(c2cc(F)ccc2F)c2cc3c(cc2N1)CCC3 (stereo unspecified) | 51.8 | - | - | - | - | - | 52.1 | Full FLuc ctr=71.9
CN(C)c1ncnc2c1nnn2C1OC(CO)C(O)C1O (stereo unspecified) | . | - | - | . | - | - | .
CC(=O)N(C)C1=C(N2CCOCC2)C(=O)c2ccccc2C1=O | 82.2 | 82.8 | . | - | - | - | 85.7 | Full FLuc ctr=48.3
CC(C)=CCC/C(C)=C/CNC(=O)C[C@H]1C[C@H](C(=O)N2CCOCC2)[C@@]2(CCC3CCCC3)c3[nH]c4cc(CCC(=O)N(C)C)ccc4c3CCN2C1=O | 77.1 | - | - | . | - | - | -
O=C(Nc1ccc(Cl)cc1)Nc1nnc(CSCc2ccccc2)s1 | 58 | - | - | - | - | - | -
SMILES | Mdm2-MdmX inh | Peg3 promoter | LGR2 inh | HSP90 refold inh | CF NFkB block | KKLEB tox | Mdm2-MdmX conf | others
Cn1c(-c2ccccc2F)cc2onc(-c3ccccc3)c2c1=O | - | - | - | . | - | - | .
O=C1NNC(c2ccccc2)=N/C1=C\c1ccco1 | - | - | - | - | - | - | .
C[C@@H]1CCCCO[C@H](CN(C)CC2CCCCC2)[C@H](C)CN([C@@H](C)CO)C(=O)c2cc(NC(=O)c3ccncc3)ccc2O1 | . | . | - | . | . | . | .
O=C(C[C@H]1C[C@H](C(=O)N2CCOCC2)[C@@]2(CCC3CCCC3)c3[nH]c4cc(-c5ccco5)ccc4c3CCN2C1=O)NCC12CC3CC(CC(C3)C1)C2 | 54.5 | - | - | . | - | - | -
C[C@@H]1CCCCO[C@H](CN(C)C(=O)CCCN(C)C)[C@@H](C)CN([C@@H](C)CO)C(=O)c2cc(NC(=O)Nc3cccc4ccccc34)ccc2O1 | . | . | - | . | . | . | .
Oc1[nH]c2ccccc2c1N=Nc1nc(Nc2ccccc2)nc(N2CCOCC2)n1 | 80.3 | 69.7 | - | - | - | - | 80.6 | Full FLuc ctr=59.2
COc1ccc(C2c3c(ncn(CCCO)c3=N)Oc3ccc4ccccc4c32)cc1 (stereo unspecified) | 80.7 | 82.0 | - | - | - | - | 70.0 | Full FLuc ctr=56.5
C[C@@H]1CN([C@@H](C)CO)S(=O)(=O)c2ccc(-c3cncnc3)cc2O[C@@H]1CN(C)C(=O)C1CCCCC1 | . | . | - | . | . | . | .
COc1ccc(OC)c2sc(N(CCN(C)C)C(=O)/C=C/c3cccs3)nc12 | 97.2 | 104.4 | - | - | 68.0 | -97.7 | 100.1 | Full FLuc ctr=-
CCCNC(=O)N1CC2(CN(Cc3ccc(F)cc3)C2)c2c([nH]c3cc(OC)ccc23)[C@@H]1CO | . | . | - | . | . | . | .
CCCc1cn(CC[C@@H]2CC[C@H](NC(=O)C3CCCCC3)[C@@H](CO)O2)nn1 | . | . | - | . | . | . | .
Cc1cccc(C)c1NC(=O)CN1C(=O)S/C(=C\c2cccn2-c2cccc(C(=O)O)c2)C1=O | - | - | - | - | - | - | .
O=C(NCc1ccc(C(F)(F)F)cc1)c1cccc2c(-c3ccc(F)c(F)c3)coc12 | . | - | - | . | - | - | .
O=[N+]([O-])c1ccc(Oc2cccc(Br)c2)c2ccncc12 | 58 | - | - | - | - | - | -
CCN(CC)c1ccc(/C=N/NC(=S)NCc2ccccc2)c(O)c1 | 60 | - | - | - | - | - | 44 | Full FLuc ctr=44
O=C(CN1CCOCC1)N/N=C/c1c(O)ccc2ccccc12 | - | - | - | - | - | - | .
O=C(CCC(=O)Nc1cccc(Cl)c1)N/N=C/c1cc([N+](=O)[O-])ccc1O | - | - | - | - | - | - | .
Cc1cc(=O)n(-c2ccc(C(=O)O)cc2)[nH]1 | - | - | - | - | - | - | .
Brc1ccc2c(c1)OCCOCCOc1cc(Br)ccc1OCCOCCOCCO2 | 74.0 | - | . | - | - | - | - | Full FLuc ctr=59.7
O=C(O)[C@H]1[C@H](CO)[C@H]2Cn3c(cccc3=O)[C@H]2N1C(=O)NC1CCCC1 | . | . | - | . | . | . | .
CCCCCOc1ccc(Br)cc1/C(C)=N/NC1=NCCN1 | 86 | 81 | . | - | 52 | - | 67 | Full FLuc ctr=63
